Screening data from PubChem.
The list is not random: actives were taken first. Their share in the collection is about 6.7%.
GDH-TPI counter: GDH-TPI coupled enzyme inhibition counter-screen. actives 1.2% (n = 360,000). inhibition, % at 4.8 µM. AID 588335. GDH-TPI coupled enzyme counterscreen, NADH absorbance; in the data active means inhibition above about 30%;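 further: 0% = DMSO wells and 100% = wells lacking the enzyme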
Anthrax LF prot: anthrax lethal factor protease inhibition; P15917; multiplex microsphere protease cleavage assay, LF; inhibition, % at 10 µM; actives 0.12% (n = 360,000); further: plate controls were buffer without enzyme for full effect and enzyme alone for no effect
Mtb FBA inh: inhibitors of M. tuberculosis fructose-bisphosphate aldolase. P9WQA3. purified M. tuberculosis FBA, fluorescence read-out. inhibition, % at 1 µM. actives 2.3% (n = 360,000); in the data active means inhibition above about 27%;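 further: 0% = vehicle and 100% = reference inhibitor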
BoNT-F LC inh: inhibitors of Botulinum neurotoxin F light chain protease; Multiplex microsphere protease cleavage assay, flow cytometry; actives 0.22% (n = 360,000); inhibition, % at 10 µM; in the data active means inhibition above about 35%, passing the limit was not always enough; inconclusive means no clear call, values can overlap the other calls; further: plate controls were buffer without enzyme for full effect and enzyme alone for no effect
Bead autofluor: flagged as autofluorescent in microsphere protease counterscreen. AID 624483. fluorescence intensity (concentration not given with the values). actives 3.1% (n = 360,000). compound autofluorescence counterscreen, microsphere flow cytometry; stronger effect = higher value; in the data active means fluorescence intensity above about 16000; inconclusive means no clear call, values can overlap the other calls
BoNT-A LC inh2: blocks Botulinum neurotoxin A light chain protease | multiplex microsphere protease substrate cleavage, flow cytometry | inhibition, % at 10 µM | actives 0.17% (n = 360,000); further: plate controls were buffer without enzyme for full effect and enzyme alone for no effect
Active calls of the source: *; ? = inconclusive; + = active, no number; ! = not confirmed by another sample. Unless noted, no stated cut-off is given here; in the data, active means inhibition above about 30%; inconclusive means no clear call, values can overlap the other calls; inactive means below that.

SMILES | GDH-TPI counter | Anthrax LF prot | Mtb FBA inh | BoNT-F LC inh | Bead autofluor | BoNT-A LC inh2
COc1ccc(C(=O)Nc2cc(C(C)=O)c(/C=C/N(C)C)oc2=O)cc1 | 29 | 1 | -21 | 0 | 16251* | 1
Cc1nc(-c2cccc(NC(=O)c3cccs3)c2)cs1 | 13 | 0 | -11 | -28 | 3018 | -2
COc1ccccc1/C=N\Nc1cn[nH]c(=O)c1Cl | 25 | 0 | 3 | 4 | 2602 | 0
Cc1ccc(OCC(=O)N2CCCCC2)c(Br)c1 | 3 | -2 | -2 | -2 | 17161* | -4
COc1ccc(N2CCN(C(=O)CC3NC4CCCCC4NC3=O)CC2)cc1 (stereo unspecified) | -13 | -1 | -1 | 2 | 22113* | 2
CC1=C(C(=O)Nc2ccccc2C)C2(CCCC2)C(C(N)=O)C(=O)N1 (stereo unspecified) | 1 | 2 | -1 | -5 | 19911* | 0
N#Cc1ccc(NC(=O)Cn2cnc([N+](=O)[O-])c2)cc1 | 0 | -8 | 0 | ? | 3793 | 5
O=C(NCc1cccs1)C1CC(c2ccc(F)cc2)=NO1 (stereo unspecified) | -4 | -2 | -3 | 4 | 2023 | 0
CCOC(=O)c1oc2cc(O)ccc2c(=O)c1-c1ccccc1OC | 9 | -1 | -1 | 10 | 2952 | 0
C/C(=N/NC(=O)CNC(=O)c1cccnc1)c1ccc(Cl)cc1 | 0 | 2 | 4 | -9 | 3924 | 1
CC(=O)c1ccc(N/N=C2/CCCNC2=O)cc1 | 36* | -8 | -2 | -4 | 5982 | -1
NC(=O)C1CCN(C(=O)c2cc(-c3ccc(Cl)s3)nc3ccccc23)CC1 | 34* | -4 | 127* | -6 | 2929 | 0
N#Cc1ccc(-c2cccc3nccn23)cc1 | 4 | -1 | 178* | 0 | 3366 | 0
CCOC(=O)c1c(C)oc2cc(Br)c(OC)cc12 | -6 | -1 | 3 | -4 | 25149* | -3
O=C(Nc1ccccc1C(=O)O)c1cccc(NS(=O)(=O)c2ccc(Br)cc2)c1 | -5 | 6 | 2 | 6 | 3689 | 0
CCCCCn1cc(C(=O)C(=O)N2CCOCC2)c2ccccc21 | 13 | 1 | -3 | 6 | 5949 | 2
O=C(C1CCC(=O)N1Cc1ccccc1Cl)N1CCN(c2ccc(F)cc2)CC1 (stereo unspecified) | 0 | 4 | 1 | -2 | 2793 | 0
O=c1[nH]c(=O)c2nc(-c3ccc(Cl)cc3)cnc2[nH]1 | 9 | -13 | + | 5 | 3712 | -1
Cc1ccc(Cl)cc1NC(=O)CSc1nncn1-c1ccccn1 | 2 | -2 | 0 | 6 | 5132 | -1
CC(=O)NCCn1c(SCC(=O)NCc2ccco2)nc2ccccc2c1=O | 2 | -4 | 0 | -4 | 17328* | -2
CC(=O)N(c1ccc(C(C)C)cc1)C1C=CS(=O)(=O)C1 (stereo unspecified) | 3 | -2 | 1 | -10 | 4705 | 0
O=C(NCc1ccncc1)C(=O)NCC1OCCCN1S(=O)(=O)c1ccc(F)cc1 (stereo unspecified) | 0 | 4 | 0 | 7 | 6408 | -1
CCN(CC)S(=O)(=O)c1cc(NC(=O)c2ccccc2OCc2c(C)noc2C)ccc1C | -6 | 0 | 1 | -4 | 3644 | 0
COc1cccc2cc(C(=O)c3ccccc3)oc12 | 3 | -1 | 8 | -2 | 4094 | 0
O=c1c2ccccc2[nH]c2ccccc12 | 4 | -4 | 139* | 1 | 4841 | 0
SMILES | GDH-TPI counter | Anthrax LF prot | Mtb FBA inh | BoNT-F LC inh | Bead autofluor | BoNT-A LC inh2
CCNC(=S)NNC(=O)c1cc(-c2cc(C)ccc2C)nc2ccccc12 | 0 | -1 | 2 | 3 | 19654* | 1
O=C(O)c1cc(NN=Nc2ccc(Br)cc2)cc([N+](=O)[O-])c1 | 31* | 6 | -1 | 3 | 3894 | 0
COc1ccc2cc3cc(C(=O)NCCC(C)C)oc3nc2c1 | 15 | -5 | 134* | 19 | 3736 | 1
Cc1c(C(=O)O)oc2c1C(O)CC(C)(C)C2 (stereo unspecified) | 5 | -2 | 2 | -2 | 16667*! | -1
CNc1sc(C(=O)c2ccc(F)cc2)c(N)c1-c1nc2ccccc2s1 | 25 | 21 | -3 | 8 | 18218* | 19
COc1cc(/C=N/n2c(C3CCCCC3)n[nH]c2=S)cc(Br)c1O | 32* | 0 | 1 | 8 | 3588 | 0
N#CC1(C#N)COC23CCCCC2C1(C#N)C(=N)O3 (stereo unspecified) | -2 | -13 | 26 | -5 | 5674 | 0
Cc1cccn2c(=O)nc(SCC(=O)NCCc3ccccc3)nc12 | 8 | -1 | 5 | ? | ? | 1
COc1ccc(-n2c(SCC(=O)Nc3cc(C)on3)nc3ccccc3c2=O)cc1Cl | 6 | 1 | -2 | -4 | 3234 | 0
CCOc1cc(Br)ccc1S(=O)(=O)N1CC(C)OC(C)C1 (stereo unspecified) | -6 | -1 | 6 | 2 | 20570* | 0
Cn1c(SCC(=O)N2CCN(c3ccccc3)CC2)nnc1-c1ccco1 | -16 | -2 | -2 | 0 | 20444* | 0
Cn1c(=O)c2c(ncn2CC(=O)N/N=C/C=C/c2ccco2)n(C)c1=O | 32* | -15 | -2 | ? | 3383 | ?
O=C(c1ccco1)N1CCN(c2ccc([N+](=O)[O-])cc2Cl)CC1 | 15 | -1 | -5 | 1 | 4766 | 0
COc1ccc(C)cc1NC(=O)Nc1ccc(Br)cn1 | -8 | 1 | -1 | 10 | 18723* | 5
Cc1csc(N/N=C/c2ccc(O)c([N+](=O)[O-])c2)n1 | 39* | -5 | -5 | -5 | 22477* | 0
O=C(NCc1ccccc1)c1cc2ccc(O)cc2oc1=O | 0 | -6 | + | ? | 4170 | -1
CCC1(CC)C(=O)NC(=NCCc2c[nH]c3ccccc23)NC1=O | 12 | -2 | -3 | -8 | 17043* | -2
CCCCn1c(-c2nonc2N)nc2ccccc21 | 17 | -2 | 0 | -5 | 3546 | 0
CCOc1ccc(/C=N/NC(=O)C2CCCC2)c(OCC)c1 | 1 | -2 | 2 | -13 | 6745 | -4
Cc1ccccc1NC(=O)c1c(F)c(F)c(F)c(F)c1F | 15 | -3 | 1 | -5 | 16318* | -1
O=C(NCCCNCc1ccccc1)c1ccncc1 | -2 | -2 | -1 | -4 | 10365 | 0
CCOc1ccc(S(=O)(=O)NCc2ccccn2)c(C)c1C | 6 | -5 | 0 | 14 | 4302 | 0
OC(C#CCN1CCCCC1)c1ccccc1 (stereo unspecified) | -11 | -7 | 1 | -6 | 10063 | -2
Cc1cc(OC(C)C(=O)NCc2ccccn2)c2c(C)c(Cc3ccccc3)c(=O)oc2c1 (stereo unspecified) | 9 | 2 | 4 | 6 | 5560 | 0
